Reference: PubChem BioAssay (NCATS)
Inconclusive results are not listed. The source made the active and inactive calls. The call rests on the fitted dose curve; in most records, active means well fitted inhibition curve with a large enough effect; inconclusive means small, poorly fitted or top-dose-only effect; inactive means flat fitted curve, though single readings scatter.

Experiments:
[1] = system: CRL-7250; test: Cytotoxic Profiling of Annotated Libraries Using Quantitative High-Throughput Screening (AID 1296008); details: Five cell lines viability, CellTiter-Glo ATP luminescence, 48-72 h; active compounds read low; on max response: on the % scale 0 is the no-effect control and ±100 the full control effect
Summary of the method: (§1)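 Cytotoxicity was measured as CellTiter-Glo ATP luminescence, read after 10 min at room temperature. Compound treatment of the cells lasted 48 or 72 hr at 37 degrees Celsius in a qHTS format.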

[2] = system: HEK293; test: as above; details: Five cell lines viability, CellTiter-Glo ATP luminescence, 48-72 h; active compounds read low
Summary of the method: as §1

[3] = system: HaCat; test: as above; details: Five cell lines viability, CellTiter-Glo ATP luminescence, 48-72 h; active compounds read low
Summary of the method: as §1

[4] = system: NIH3T3; test: as above; details: Five cell lines viability, CellTiter-Glo ATP luminescence, 48-72 h; active compounds read low
Summary of the method: as §1

[5] = system: HACAT; test: qHTS assay to identify novel small-molecules to repurpose for Merkel cell carcinoma treatment (AID 1296009); details: MCC and control cell lines, CellTiter-Glo viability, 72 h; at 44.8 µM (top of the series) unless noted
Summary of the method: (§2)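 Cell viability measured by CellTiter-Glo following 72 hr compound treatment at 37 degree celsius, with NPC and MIPE libraries tested in 8- and 11-point concentration series.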

[6] = system: MCC-13; test: as above; details: MCC and control cell lines, CellTiter-Glo viability, 72 h; series mostly up to 46 µM
Summary of the method: as §2

[7] = system: MKL-1; test: as above; details: MCC and control cell lines, CellTiter-Glo viability, 72 h; series mostly up to 46 µM
Summary of the method: as §2

[8] = system: MKL-2; test: as above; details: MCC and control cell lines, CellTiter-Glo viability, 72 h; series mostly up to 46 µM
Summary of the method: as §2

[9] = system: PAD; test: qHTS profiling for inhibitors of Plasmodium falciparum proliferation (AID 504749);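 further: 0% = DMSO vehicle and full inhibition = artemisinin control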; details: P. falciparum in erythrocytes, SYBR Green DNA, 72 h; series mostly up to 28.7 µM
Summary of the method: (§3)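 In a 72 h erythrocytic culture (37 C, humidified, 5% CO2) at 2.5% hematocrit and 0.3% starting parasitemia, compounds were tested; SYBR Green I in detergent lysis buffer stained parasite DNA overnight.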

[10] = system: PC15; test: as above; details: P. falciparum in erythrocytes, SYBR Green DNA, 72 h; series mostly up to 28.7 µM
Summary of the method: as §3

[11] = system: PC26; test: as above; details: P. falciparum in erythrocytes, SYBR Green DNA, 72 h; series mostly up to 28.7 µM
Summary of the method: as §3

[12] = system: PC49; test: as above; details: P. falciparum in erythrocytes, SYBR Green DNA, 72 h; series mostly up to 28.7 µM
Summary of the method: as §3

[13] = system: SC27B; test: as above; details: P. falciparum in erythrocytes, SYBR Green DNA, 72 h; series mostly up to 28.7 µM
Summary of the method: as §3

[14] = system: TAB109; test: as above; details: P. falciparum in erythrocytes, SYBR Green DNA, 72 h; series mostly up to 28.7 µM
Summary of the method: as §3

[15] = system: TAB113; test: as above; details: P. falciparum in erythrocytes, SYBR Green DNA, 72 h; series mostly up to 28.7 µM
Summary of the method: as §3

[16] = system: TAB165; test: as above; details: P. falciparum in erythrocytes, SYBR Green DNA, 72 h; series mostly up to 28.7 µM
Summary of the method: as §3

[17] = system: W2; test: as above; details: P. falciparum in erythrocytes, SYBR Green DNA, 72 h; series mostly up to 28.7 µM
Summary of the method: as §3

[18] = system: MCC-26; test: qHTS assay to identify novel small-molecules to repurpose for Merkel cell carcinoma treatment (AID 1296009); details: MCC and control cell lines, CellTiter-Glo viability, 72 h; series mostly up to 46 µM
Summary of the method: as §2

[19] = system: HEK293T; test: as above; details: MCC and control cell lines, CellTiter-Glo viability, 72 h; at 44.8 µM (top of the series) unless noted
Summary of the method: as §2
Further: nearly all actives have a fitted effect of over 60% in size.

NC(=O)NC1NC(=O)NC1=O (configuration not stated)
inactive: outcome [1] | max response [2] -3.84% | outcome [3] | outcome [4] | outcome [5] | outcome [6] | outcome [7] | outcome [8]

C/C=C/C(=O)N(CC)c1ccccc1C
inactive: max response [1] -6.75% | max response [2] 0.227% | max response [3] 0.376% | max response [4] 1.85% | outcome [6] | outcome [7] | outcome [8]

COc1ccc(C(=O)N2CCN(CC(=O)N3CCOCC3)CC2)cc1
inactive: Potency [9] | Potency [10] | Potency [11] | Potency [12] | Potency [13] | Potency [14] | Potency [15] | Potency [16] | Potency [17] | max response [1] 3.53% | max response [2] 4.6% | outcome [3] | outcome [4] | outcome [5] | outcome [6] | outcome [18] | outcome [7] | outcome [8]

c1ccc2[nH]ccc2c1
inactive: Potency [9] | Potency [10] | Potency [11] | Potency [12] | Potency [13] | Potency [14] | Potency [15] | Potency [16] | Potency [17] | max response [1] 4.59% | max response [2] -5.55% | outcome [3] | outcome [4] | outcome [5] | outcome [6] | outcome [18] | outcome [7] | outcome [8]

O=C(O)Cc1cn(-c2ccccc2)nc1-c1ccc(Cl)cc1
inactive: Potency [9] | Potency [10] | Potency [11] | Potency [12] | Potency [13] | Potency [14] | Potency [15] | Potency [16] | Potency [17] | max response [1] 3.22% | outcome [2] | max response [3] -24% | max response [4] 4.05% | outcome [19] | outcome [6] | outcome [18] | outcome [7] | outcome [8]

FC(F)(F)C(Cl)Br (configuration not stated)
inactive: Potency [9] | Potency [10] | Potency [11] | Potency [12] | Potency [13] | Potency [14] | Potency [15] | Potency [16] | max response [1] 3.98% | max response [2] 0.482% | outcome [3] | outcome [4] | outcome [5] | outcome [6] | outcome [18] | outcome [7] | outcome [8]

COc1ccc(-c2cc(=O)c3c(O)cc(O[C@@H]4O[C@H](CO[C@@H]5O[C@@H](C)[C@H](O)[C@@H](O)[C@H]5O)[C@@H](O)[C@H](O)[C@H]4O)cc3o2)cc1O
inactive: max response [1] -26.4% | outcome [2] | max response [3] -10.9% | max response [4] -0.449% | outcome [19] | outcome [6] | outcome [18] | outcome [7] | outcome [8]

C[N+]1(C)CCCC(OC(=O)C(O)(c2ccccc2)c2ccccc2)C1 (configuration not stated)
inactive: max response [1] 2.14% | max response [2] -3.74% | outcome [3] | max response [4] 4.37% | outcome [5] | outcome [6] | outcome [18] | outcome [7] | outcome [8]

O=C(O)c1ccccc1C(=O)Nc1ccc(S(=O)(=O)Nc2nccs2)cc1
inactive: Potency [9] | Potency [10] | Potency [11] | Potency [12] | Potency [13] | Potency [14] | Potency [15] | Potency [16] | Potency [17] | max response [1] -2.05% | outcome [2] | max response [3] -2.6% | max response [4] -7.95% | outcome [19] | outcome [6] | outcome [18] | outcome [7] | outcome [8]

CN(C/C=C/C#CC(C)(C)C)Cc1cccc2ccccc12
inactive: Potency [9] | Potency [10] | Potency [11] | Potency [12] | Potency [13] | Potency [14] | Potency [15] | Potency [16] | max response [1] -11.8% | max response [2] -4.51% | outcome [3] | max response [4] 2.57% | outcome [5] | outcome [6] | outcome [7] | outcome [8]

O=C(Cn1ccnc1[N+](=O)[O-])NCCO
inactive: Potency [9] | Potency [10] | Potency [11] | Potency [12] | Potency [13] | Potency [14] | Potency [15] | Potency [16] | Potency [17] | max response [1] 1.72% | outcome [2] | max response [3] 0.0021% | max response [4] 4.22% | outcome [19] | outcome [6] | outcome [18] | outcome [7] | outcome [8]

NC(=O)CCCCC1CCSS1 (configuration not stated)
inactive: Potency [10] | Potency [12] | Potency [13] | Potency [14] | Potency [15] | Potency [17] | max response [1] -9.01% | max response [2] 2.03% | max response [3] -1.45% | max response [4] -6.71% | outcome [6] | outcome [18] | outcome [7] | outcome [8]

NC(=O)CC[C@@H](N)C(=O)O
inactive: Potency [9] | Potency [10] | Potency [11] | Potency [12] | Potency [13] | Potency [14] | Potency [15] | Potency [16] | Potency [17] | max response [1] -0.379% | max response [2] -7.81% | max response [3] -14.8% | max response [4] 0.058% | outcome [6] | outcome [18] | outcome [7] | outcome [8]
